Out of some 16,000 compounds screened, about 5,700 (36%) were called active. Roughly 24% stayed inconclusive and do not appear here. This is one part of the list. Unmarked numbers belong to inactive results. Calls come from the whole dose curve; as a rule, active = well fitted curve in the direction sought with a large enough effect; inconclusive = small, poorly fitted or top-dose-only effect, or effect the other way; inactive = no such curve, though single readings can be large or run the other way. Square brackets hold non-standard residues; d marks the D form. Peptide text beside a SMILES is read from it. * marks the point of attachment. ξ: configuration not given here. Cbz = O=C(OCc1ccccc1)*; OBn = c1ccc(CO*)cc1; ξP = O=C(O)C1CCCN1
% is set by controls: 0 for no effect and ±100 for the full control effect.

This experiment deals with Cytochrome P450 1A2 (Homo sapiens) (UniProt P05177). Nature of the experiment: Cytochrome panel assay with activity outcomes. The settings on record: recombinant CYP, pro-luciferin dealkylation, luminescence, p450-cyp1a2; series mostly up to 57.1 µM.
Sequence of Cytochrome P450 1A2 (Homo sapiens) (P05177 whole entry, looked up): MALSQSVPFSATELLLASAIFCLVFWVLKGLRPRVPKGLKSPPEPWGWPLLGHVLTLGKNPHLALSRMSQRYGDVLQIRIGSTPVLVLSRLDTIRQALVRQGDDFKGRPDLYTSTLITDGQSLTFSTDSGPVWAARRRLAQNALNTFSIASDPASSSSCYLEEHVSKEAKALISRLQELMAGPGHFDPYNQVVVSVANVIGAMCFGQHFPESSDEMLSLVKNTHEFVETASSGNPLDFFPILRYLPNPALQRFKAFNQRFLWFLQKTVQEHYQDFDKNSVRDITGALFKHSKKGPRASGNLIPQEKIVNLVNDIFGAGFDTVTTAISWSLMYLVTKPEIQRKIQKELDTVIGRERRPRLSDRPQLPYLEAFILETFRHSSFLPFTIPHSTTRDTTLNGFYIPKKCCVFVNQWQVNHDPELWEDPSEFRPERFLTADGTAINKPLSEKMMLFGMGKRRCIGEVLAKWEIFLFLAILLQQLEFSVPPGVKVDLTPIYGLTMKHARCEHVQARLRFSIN
The AC50 is the midpoint of the concentration-response curve, whichever way the signal moves. Take `O=C(NCCN1CCOCC1)c1nn2c(c1Cl)NC(c1ccccc1)CC2C(F)(F)F` (stereo unspecified): the AC50 result was “inactive”.

In the case of `CC(C)(C)C(=O)NC(c1ccc(Cl)cc1)[C@]1(C)C[C@H]1C1CCCCC1` (stereo partly specified), the AC50 result is “inactive”.

Take `Cc1ccccc1C(=O)N/N=C/c1ccncc1`: the AC50 was 12.6 µM (active).

For `Cc1ccc(NC(=O)c2sc3ccccc3c2Cl)nc1`, the AC50 is 2.51 µM (active).

Turning to `CCCNC(=O)OC[C@@H]1O[C@H](CCO/N=C2\c3cc(OC)ccc3O[C@H](c3cccc(OC)c3)[C@H]2O)C=C[C@@H]1Oc1ccc(OC)cc1`, the activity, negative = inhibition is -14.6% [at 11.4 µM].

As to `O=C(CNc1cccc(Cl)c1)c1ccc(Cl)cc1`, the AC50 is 3.16 µM (active).

On to `CN(C)CCCn1c2c3ccccc3ccc2c2oc(=O)c3ccccc3c21`, for which the AC50 is 0.316 µM (active).

For the molecule `Cc1cc(C)c(C#N)c(SCS(=O)c2ccc(C(C)(C)C)cc2)n1` (stereo unspecified), the AC50 is 20 µM (active).

Turning to `COc1ccc(C(=O)N/N=C/c2cccc3cccnc23)cc1`, the AC50 was 2 µM (active).

On to `NC[C@@H]1O[C@H](C23CC4CC(CC(C4)C2)C3)Cc2c1ccc(O)c2O`, for which the AC50 entry was “inactive”.

As to `Cc1ccc(C(=O)NNC(=S)NC(=O)c2ccc(Cl)cc2)cc1`, the AC50 result is “inactive”.

For the molecule `Cn1c(=O)c(-c2cc(F)cc(F)c2)nc2cnc(Oc3ccccc3)nc21`, the AC50 is 2 µM (active).

In the case of `COCCn1c(=O)c(-c2cccc(F)c2)nc2cncnc21`, the AC50 is 2 µM (active).

As for `O=C(Nc1ccc(Cl)cc1)NC1CCCCC1`, the AC50 entry was “inactive”.

`Cc1ccccc1-c1ccc2ncnc(-n3ccnc3)c2c1`: the AC50 is 0.794 µM (active).

Consider `Cc1ccc(C(=O)N2CCN(C3c4cccc5cccc(c45)C3NS(=O)(=O)c3ccccc3)CC2)cc1` (stereo unspecified), for which the AC50 entry is “inactive”.

On to `Cn1c(=O)c(-c2ccccc2)nc2cnc(Oc3ccccc3)nc21`, for which the AC50 was 2 µM (active).

For `Cc1cc(N)c2ccccc2[n+]1CCCCCCCCCCCCCC[n+]1c(C)cc(N)c2ccccc21`, the AC50 result was “inactive”.

As for `O=C(Nc1ccc(-n2nncc2-c2ccco2)cc1)c1ccc(F)cc1`, the AC50 result is “inactive”.

As to `O=c1[nH]c(=O)n([C@@H]2C[C@H](O)[C@H](CO)O2)cc1C(F)(F)F`, the AC50 entry is “inactive”.

Consider `CCOC(=O)N1CCC(NC(=O)CCC(=O)N2CCOc3ccccc32)CC1`, for which the AC50 entry was “inactive”.

With `CCCc1cc(C(=O)Cc2nc3ccccc3s2)c(O)cc1O`, the half-maximal activity concentration (AC50) was 2.24 µM (active).

With `C/C(=N\O)c1ccc2[nH]ccc2c1`, the AC50 is 4.47 µM (active).

As for `CCOC(=O)c1[nH]c(C)c(C)c1C`, the AC50 was 0.501 µM (active).

As for `CSC1=N/C(=C\c2ccc3c(c2)OCO3)C(=O)S1`, the AC50 was 1 µM (active).

As to `CC(=O)N1c2ccc(S(=O)(=O)CCC(=O)O)cc2CC1C` (stereo unspecified), the AC50 entry was “inactive”.

Take `C[C@@H]1O[C@H](O[C@@H]2[C@H](C)O[C@H](O[C@@H]3[C@H](C)O[C@H](O[C@H]4CC[C@]5(C)[C@@H](CC[C@@H]6[C@H]5C[C@@H](O)[C@]5(C)[C@@H](C7=CC(=O)OC7)CC[C@]65O)C4)C[C@@H]3O)C[C@@H]2O)C[C@H](O)[C@@H]1O`: the AC50 entry was “inactive”.

For the molecule `CCCN=Cc1c(CCC)[nH]n(-c2nc3ccccc3s2)c1=O`, the AC50 is 0.562 µM (active).

`COc1cccc(NC(=S)N(CCc2nc3cc(C)c(C)cc3[nH]2)Cc2cccnc2)c1`: the AC50 was 14.1 µM (active).

On to `CCCn1nnc(NC(=O)c2ccc(-c3cccc(Cl)c3)o2)n1`, for which the AC50 was 1.58 µM (active).

On to `O=C(Nc1ccc(N2CCCCC2)cc1)c1cncc(Br)c1`, for which the AC50 was 4.47 µM (active).

As to `COc1ccccc1NC(=O)N1CCC(c2nnc(SCC(N)=O)n2C)CC1`, the AC50 entry is “inactive”.

With `COc1ccc(-c2nn(-c3ccccc3)cc2/C=N/NC(=O)c2ccc(Br)o2)cc1`, the AC50 entry is “inactive”.

For the molecule `O=C(O)[C@@H](O)[C@@H](O)[C@@H](O[C@H]1O[C@@H](CO)[C@@H](O)[C@@H](O)[C@@H]1O)[C@@H](O)CO`, the activity, negative = inhibition was -1.8% [at 25.6 µM].

With `Oc1ccc([C@@H]2CNCc3sccc32)cc1O`, the AC50 result is “inactive”.

In the case of `CC(CC(=O)O)CC(=O)Nc1ccc(S(N)(=O)=O)cc1` (stereo unspecified), the AC50 entry was “inactive”.

For `COc1ccc(CNc2cc(-c3cccnc3)ncn2)c(OC)c1`, the AC50 was 1.26 µM (active).

Regarding `Cc1ccccc1[C@@H](OCCN(C)C)c1ccccc1`, the AC50 result is “inactive”.

In the case of `O=C(O)CC1(CC(=O)O)Nc2ccccc2SC1=O`, the activity, negative = inhibition was 2.04% [at 2.29 µM].

Turning to `COc1ccc(OC)c(C2C(C(=O)Nc3nc4ccccc4s3)=C(C)NC3=C2C(=O)CCC3)c1` (stereo unspecified), the AC50 was 1.41 µM (active).

As to `Nc1ncnc2c([C@@H]3O[C@@H](CO)[C@H](O)[C@@H]3O)nsc12`, the activity, negative = inhibition is -16.8% [at 2.29 µM].

On to `CC(=O)N1CCC2(CC1)CCN(C(=O)Nc1cccc(F)c1)CC2`, for which the AC50 result is “inactive”.

In the case of `c1ccc(CNc2ccnc(-c3ccc4c(c3)OCO4)n2)cc1`, the AC50 is 0.398 µM (active).

Regarding `COc1ccc(S(=O)(=O)N2CCCCCC2)cc1N(C)S(=O)(=O)c1ccc(Cl)cc1`, the AC50 entry is “inactive”.

Take `CCC#CCOCC(=O)Nc1ccccc1`: the AC50 was 25.1 µM (active).

In the case of `Clc1ccccc1CSc1nnc(-c2ccncc2)o1`, the AC50 is 0.794 µM (active).

For `CCC(=S)/C=C1\Sc2ccccc2N1CCCS(=O)(=O)O`, the AC50 result is “inactive”.

Regarding `C[C@@]1(C(NC(=O)Cc2ccccc2)c2ccc(-c3ccccc3)cc2)C[C@H]1C1CCCCC1` (stereo partly specified), the AC50 result was “inactive”.

Consider `COc1ccc(Oc2ncc3nc(-c4cccs4)c(=O)n(Cc4cccc(OC)c4)c3n2)cc1`, for which the AC50 result is “inactive”.

For `CN(Cc1ccco1)C(=O)C1CCC(=O)N1Cc1ccc(F)cc1` (stereo unspecified), the AC50 result was “inactive”.

Take `CC(C)(C)c1nnc(NC(=O)NS(=O)(=O)c2ccccc2)s1`: the AC50 result was “inactive”.

For the molecule `CCSC[C@@H](N)C(=O)O`, the activity, negative = inhibition was -1.61% [at 2.29 µM].

On to `CCSc1nnc(NC(=O)Cc2ccccc2OC)s1`, for which the AC50 result is “inactive”.

For `COc1cccc(-c2ccc3ncnc(NCc4cccs4)c3c2)c1`, the AC50 was 0.501 µM (active).

As for `CCCC(=O)N=C1SC2CS(=O)(=O)CC2N1c1ccc(CC)cc1` (stereo unspecified), the AC50 result was “inactive”.

Regarding `Cc1c(C#N)c(=O)oc2ccc3ccccc3c12`, the AC50 is 0.126 µM (active).

As to `CC(C)(C)c1nc(SCC(=O)Nc2ccc(N3CCOCC3)cc2)c2ccccc2n1`, the AC50 result is “inactive”.

Take `CO[C@H]1COC(=O)C/C=C\[C@@H](C)[C@H](OC)COC(=O)[C@H]2CCCN2C(=O)C/C=C\[C@@H]1C`: the activity, negative = inhibition was 3.92% [at 11.4 µM].

For the molecule `COC(=O)c1[nH]c2cccc(OC)c2c1NC(=O)CN(C)CC1OCCO1`, the AC50 was 14.1 µM (active).

With `O=c1nc(N2CCOCC2)ccn1-c1nc(-c2ccccc2)oc1-c1ccccc1`, the AC50 entry is “inactive”.

Consider `NC(N)=NC(N)=Nc1cccc(Cl)c1`, for which the AC50 result was “inactive”.

`Fc1ccc(CN(C2=NCCN2)c2c(Cl)cccc2Cl)cc1`: the AC50 entry is “inactive”.

Take `COc1ccc(Oc2ncc3ncc(=O)n(C4CC4)c3n2)cc1`: the AC50 is 5.01 µM (active).

As to `COC(=O)C(NC(=O)c1ccc(F)cc1)(Nc1ncc(S(=O)(=O)c2ccc([N+](=O)[O-])cc2)s1)C(F)(F)F` (stereo unspecified), the AC50 result is “inactive”.

Regarding `CCCCCCN1C=CC(=C/C=C(\C#N)C(=O)OCC)C=C1`, the AC50 result is “inactive”.

As to `Cc1ccc(NC(=O)CCN2C(=O)c3ccncc3C2=O)cc1`, the AC50 result is “inactive”.

In the case of `CCNC(=S)NNC(=O)CCn1c2ccccc2c2ccccc21`, the AC50 was 2.82 µM (active).

As to `O=C(CNC(=O)OCc1ccccc1)NCC(=O)N1CCCC1C(=O)OCc1ccccc1` (stereo not drawn) (Cbz-Gly-Gly-[ξP]-OBn), the AC50 entry was “inactive”.

With `COc1cccc(Cn2c(=O)cnc3cnc(Oc4cccc(Cl)c4)nc32)c1`, the AC50 was 12.6 µM (active).

With `COC(=O)N1CCC2(CCN(Cc3cc(C(F)(F)F)cc(C(F)(F)F)c3)CC2)CC1`, the AC50 result is “inactive”.

As to `Cc1ccc(OCCCC(=O)Nc2ccccc2C(F)(F)F)cc1`, the AC50 is 4.47 µM (active).

`O=C(NC(=S)Nc1ccc2c(c1)OCO2)c1ccccc1`: the AC50 is 2.82 µM (active).

For the molecule `Cc1ccc(OCCCC(=O)NCc2ccco2)cc1`, the AC50 was 14.1 µM (active).

For `CCOc1cc(/C=C2\C(=O)N(Cc3ccc(C)cc3)C(C)=C2C(=O)OC)ccc1O`, the AC50 is 14.1 µM (active).

Consider `COC(=O)c1ccccc1NC(=O)C1CCN(C(=O)c2ccc(OC)cc2)CC1`, for which the AC50 result is “inactive”.

As to `CCOC(=O)C1=C(C)N=C2c3ccccc3C(=O)C2C1c1ccc(C)cc1` (stereo unspecified), the AC50 was 3.16 µM (active).

`Cn1cc(-c2nc3cncnc3n(-c3ccccc3)c2=O)c2ccccc21`: the AC50 was 1.58 µM (active).

Regarding `O=C(CN1C(=O)c2ccccc2S1(=O)=O)Nc1ccccc1`, the AC50 entry is “inactive”.

Take `CCOC(=O)c1c(NC(=O)C2C3CCC(O3)C2C(=O)O)sc(C)c1-c1ccc(C)cc1` (stereo unspecified): the AC50 result is “inactive”.

For the molecule `O=C(COc1ccccc1-c1ccccc1)N/N=C/c1cccc2ccccc12`, the AC50 was 0.794 µM (active).

Take `CCOc1ccc(-c2c[n+](=O)c3c(n2[O-])CCCC3)c(OCC)c1`: the AC50 result was “inactive”.

As to `C[C@@]1(C(NC(=O)c2ccccc2)c2ccc(-c3ccccc3)cc2)C[C@H]1C1CCCCC1` (stereo partly specified), the AC50 entry was “inactive”.

With `COc1cc2c(cc1C(F)(F)F)N(C(=O)Nc1cc(F)cc(-c3cccnc3)c1)CC2`, the AC50 was 0.316 µM (active).

In the case of `Cn1nc(C(F)(F)F)c(/C=N/OC(=O)c2ccccc2Cl)c1SCc1ccc(Cl)cc1`, the AC50 is 2.82 µM (active).

As to `CC(C)(C)NC[C@H](O)COc1cccc2c1CCCC2=O`, the AC50 result is “inactive”.

As for `COc1cc(C2C(C#N)=C(N)N(c3sc4c(c3C#N)CCCC4)C3=C2C(=O)CC(C)(C)C3)cc(OC)c1OC` (stereo unspecified), the AC50 entry is “inactive”.

In the case of `CCOc1ccccc1CNCCN1CCOCC1`, the AC50 entry was “inactive”.

In the case of `CC1CN(C(NC(=O)C(C)(C)C)C(Cl)(Cl)Cl)CC(C)O1` (stereo unspecified), the AC50 result is “inactive”.

With `CCOC(=O)c1c(NC(C)=O)sc2c(OC)cccc12`, the AC50 was 0.316 µM (active).

In the case of `Cc1cc2nnc(SCC(=O)N3CCN(c4ccccc4)CC3)n2c(N)n1`, the AC50 entry was “inactive”.

With `C[C@@H](CNC(N)=O)NC(N)=O`, the activity, negative = inhibition is -12.2% [at 11.4 µM].

Source of the values: PubChem BioAssay AID1851 (National Center for Advancing Translational Sciences (NCATS), 2009).
